The structures appear in SMILES notation. About 3,300 (8.5%) of roughly 39,000 compounds were called active. Many of the other results were omitted from the sample, so actives are more common in it than they were.

The assay concerns HepG2. Kind of assay: cytotoxicity call (relative viability < 0.9). The settings on record: 10 µM.
For the compound `COc1ccc(S(=O)(=O)Nc2ccc3c(c2)CC(=O)N([C@H](C)CO)C[C@H](C)[C@@H](CN(C)Cc2ccc(-c4ccccc4)cc2)O3)cc1`, the cytotoxicity call is “inactive”.
In the case of `C[C@H]1CN([C@@H](C)CO)C(=O)c2cc(NS(=O)(=O)c3ccc(Cl)cc3)ccc2O[C@@H]1CN(C)Cc1ccc(Cl)c(Cl)c1`, the cytotoxicity call is “active”.
The value for `C[C@H]1CN([C@@H](C)CO)C(=O)Cc2cc(NC(=O)Nc3ccccc3)ccc2O[C@@H]1CN(C)Cc1ccc(Cl)c(Cl)c1` was “active”.
The value for `CC(CN(C)C)CN1c2ccccc2Sc2ccccc21.O=C(O)C(O)C(O)C(=O)O` (centres undefined) was “active”; that for `Cn1cc(S(=O)(=O)N2CCN(Cc3ccccc3)CC2)c(=O)n(C)c1=O` was “inactive”.
As for `O=C(C[C@@H]1C[C@H]2c3cc(NS(=O)(=O)c4ccc(F)cc4)ccc3O[C@H]2[C@@H](CO)O1)N1CCOCC1`, the cytotoxicity call was “inactive”.
Under `COc1ccc(NC(=O)N(C)C[C@H]2OCCCC[C@H](C)Oc3ccc(NC(=O)C4CCCCC4)cc3C(=O)N([C@H](C)CO)C[C@@H]2C)cc1` stands “inactive”.
Under `C[C@@H]1CCCCO[C@@H](CN(C)S(=O)(=O)c2ccccc2)[C@H](C)CN([C@H](C)CO)C(=O)c2cc(NC(=O)CCC(F)(F)F)ccc2O1` stands “inactive”.
Under `C[C@H]1CCCCO[C@@H](CN(C)S(=O)(=O)c2ccc(F)cc2)[C@@H](C)CN([C@@H](C)CO)C(=O)c2cc(NC(=O)CCC(F)(F)F)ccc2O1` stands “inactive”; under `O=C(C[C@@H]1C[C@H]2c3cc(NC(=O)NC4CCCC4)ccc3O[C@H]2[C@H](CO)O1)NCCN1CCCCC1`, “inactive”.
As for `COc1ccc(NC(=O)Nc2ccc3c(c2)CC(=O)N([C@@H](C)CO)C[C@@H](C)[C@@H](CN(C)Cc2ccc(C(F)(F)F)cc2)O3)cc1`, the cytotoxicity call is “active”.
Under `COc1cccc(OC)c1C(=O)NN` stands “inactive”.
Under `O=C1COC[C@@H](c2ccccc2)N1` stands “inactive”; under `O=C(C[C@@H]1CC[C@H](NC(=O)Cc2ccccn2)[C@@H](CO)O1)NCCCN1CCOCC1`, “inactive”; under `C[C@H](CO)N1C[C@H](C)[C@H](CN(C)C(=O)Nc2ccc3c(c2)OCO3)OCCCC[C@H](C)Oc2ccc(NC(=O)Nc3cccc4ccccc34)cc2C1=O`, “inactive”.
The value for `C[C@H](CO)N1C[C@H](C)[C@@H](CN(C)C(=O)c2cccc(F)c2)Oc2cc(C#CC3CC3)ccc2S1(=O)=O` was “inactive”; that for `COc1ccc(S(=O)(=O)N(C)C[C@H]2Oc3ccc(NS(=O)(=O)c4c(C)noc4C)cc3CC(=O)N([C@H](C)CO)C[C@@H]2C)cc1` was “inactive”.
For `C[C@@H]1CN([C@@H](C)CO)C(=O)Cc2cc(NC(=O)NC3CCCCC3)ccc2O[C@H]1CN(C)S(C)(=O)=O`, the cytotoxicity call was “active”.
The value for `C[C@H]1CN([C@@H](C)CO)C(=O)c2cc(NC(=O)Nc3ccccc3)ccc2O[C@@H]1CN(C)Cc1ccc(Oc2ccccc2)cc1` was “active”; that for `COc1ccc(CCNC(=O)c2cc3c(=O)n4cccc(C)c4nc3n(CCCN3CCOCC3)c2=N)cc1` was “active”.
For the compound `C[C@@H]1CN([C@@H](C)CO)C(=O)c2cccc(NS(C)(=O)=O)c2O[C@H]1CN(C)S(=O)(=O)c1cn(C)cn1`, the cytotoxicity call is “inactive”.
Under `CC(C)NC(=O)Nc1ccc2c(c1)C(=O)N([C@H](C)CO)C[C@H](C)[C@@H](CN(C)C(=O)Nc1cccc3ccccc13)OCCCC[C@H](C)O2` stands “inactive”; under `C[C@H](CO)N1C[C@H](C)[C@H](CN(C)C(=O)c2cccc(F)c2)Oc2cc(C#CC3CC3)ccc2S1(=O)=O`, “inactive”; under `C[C@H](CO)N1C[C@H](C)[C@H](CN(C)Cc2ccc(Oc3ccccc3)cc2)Oc2ccc(NS(=O)(=O)c3ccc(F)cc3)cc2CC1=O`, “active”.
Under `C[C@@H]1CCCCO[C@H](CN(C)C(=O)c2ccccc2)[C@H](C)CN([C@@H](C)CO)C(=O)c2cc(NC(=O)Nc3ccc(C(F)(F)F)cc3)ccc2O1` stands “active”; under `C[C@@H]1CN([C@H](C)CO)C(=O)Cc2cc(NC(=O)Nc3ccc(C(F)(F)F)cc3)ccc2O[C@@H]1CN(C)Cc1ccncc1`, “active”; under `Cc1ccc2sc(N(CCCN(C)C)C(=O)c3ccc(S(=O)(=O)N(C)Cc4ccccc4)cc3)nc2c1C`, “active”.
The value for `CO[C@@H](CN(C)C(=O)c1ccccc1F)[C@H](C)CN([C@@H](C)CO)S(=O)(=O)c1ccc(Cl)cc1` was “inactive”; that for `C[C@@H]1CN([C@H](C)CO)C(=O)c2cc(NC(=O)CCC(F)(F)F)ccc2O[C@@H](C)CCCCO[C@@H]1CN(C)S(=O)(=O)c1ccc(F)cc1` was “inactive”; that for `C[C@@H]1CCCCO[C@H](CN(C)C(=O)Nc2cccc3ccccc23)[C@@H](C)CN([C@H](C)CO)C(=O)c2cc(NS(=O)(=O)c3ccccc3)ccc2O1` was “inactive”.
For the compound `C[C@H](CO)N1C[C@H](C)[C@H](CN(C)S(=O)(=O)c2ccc(Cl)cc2)OCCCC[C@H](C)Oc2ccc(NC(=O)Cc3ccccc3)cc2C1=O`, the cytotoxicity call is “inactive”.
For `C[C@H](CO)N1C[C@H](C)[C@H](CN(C)C(=O)NC2CCCCC2)OCCCC[C@H](C)Oc2ccc(NC(=O)Nc3ccccc3)cc2C1=O`, the cytotoxicity call is “inactive”.
Under `CSCC[C@H](NC(=O)[C@@H](N)Cc1c[nH]c2ccccc12)C(=O)N[C@@H](CC(=O)O)C(=O)N[C@@H](Cc1ccccc1)C(N)=O` stands “inactive”; under `C[C@H](CO)N1C[C@H](C)[C@H](CN(C)Cc2ccc(Cl)c(Cl)c2)Oc2ccc(NS(=O)(=O)c3cccs3)cc2C1=O`, “inactive”; under `C[C@H](CO)N1C[C@H](C)[C@@H](CN(C)C(=O)Nc2ccc(F)cc2)Oc2ccc(NC(=O)CCCCCC(=O)Nc3ccccc3N)cc2CC1=O`, “inactive”.
In the case of `COc1ccc(S(=O)(=O)N(C)C[C@@H]2Oc3ccc(NC(=O)Nc4cc(Cl)cc(Cl)c4)cc3CC(=O)N([C@@H](C)CO)C[C@@H]2C)cc1Cl`, the cytotoxicity call was “active”.
For `C[C@H](CO)N1C[C@H](C)[C@@H](CN(C)Cc2ccc(C(=O)Nc3ccccc3N)cc2)Oc2ccc(NC(=O)Nc3ccccc3)cc2CC1=O`, the cytotoxicity call was “inactive”.
The value for `C[C@@H]1CN([C@@H](C)CO)C(=O)c2cc(NC(=O)Cn3cnnn3)ccc2O[C@@H]1CN(C)S(C)(=O)=O` was “inactive”.
Under `C[C@H]1O[C@@H](OC(=O)[C@]23CCC(C)(C)C[C@H]2C2=CC[C@H]4[C@@]5(C)CC[C@H](O[C@@H]6O[C@H](C(=O)O)[C@@H](O)[C@H](O[C@@H]7OC[C@@H](O)[C@H](O)[C@H]7O)[C@H]6O[C@@H]6O[C@H](CO)[C@H](O)[C@H](O)[C@H]6O)[C@@](C)(C=O)[C@@H]5CC[C@@]4(C)[C@]2(C)C[C@H]3O)[C@H](O[C@H]2O[C@@H](CO)[C@@H](O)[C@@H](O)[C@@H]2O)[C@@H](O)[C@H]1O[C@@H]1O[C@H](C)[C@@H](O[C@H]2OC[C@@H](O)[C@@H](O)[C@@H]2O)[C@H](O)[C@@H]1O` stands “inactive”; under `Cc1ccccc1N1CCN(S(=O)(=O)C[C@]23CC[C@H](C[C@@H]2NC(=O)[C@@H](N)CCS(C)(=O)=O)C3(C)C)CC1`, “inactive”.

(Values after the antibiotic and cytotoxicity screens of Wong et al. (2023).)
